# The source made the active and inactive calls.
# Legend:
# [1] = small molecules captured by biotinylated probe aFSTL3 – biochemical, small-molecule microarray, fluorescence 635/667, stem cell growth factor project, primary screen (AID 1064); conditions: higher = more signal;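 also: measures binding of the biotinylated anti-FSTL3 antibody to printed compounds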
# [2] = binders from COS7 lysate, DM2A8 probe, primary screen, torsin A project, cell lysate, small-molecule microarray, fluorescence 635/667 (AID 1065); conditions: higher = more signal, COS7 lysate expressing mutant human TOR1A
# [3] = small molecules captured by biotinylated probe aFGF2 – biochemical, small-molecule microarray, fluorescence 635/667, stem cell growth factor project, primary screen (AID 1067); conditions: higher = more signal;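 also: measures binding of biotinylated aFGF2 protein to printed compounds on slides; z-score merges feature fluorescence and signal-to-noise across triplicate slides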
# [4] = small molecules captured by biotinylated probe aFGF10 – biochemical, small-molecule microarray, fluorescence 635/667, stem cell growth factor project, primary screen (AID 1071); conditions: higher = more signal;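 also: score merges 667 nm spot intensity and signal to noise from triplicate slides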
# [5] = target: Neurogenic locus notch homolog protein 2 (Homo sapiens) (UniProt Q04721); assay: small molecules binding Notch2 protein – biochemical, small-molecule microarray, 635 nm fluorescence, stem cell growth factors, primary screen (AID 1073); conditions: higher = more signal
# [6] = target: Pro-neuregulin-1, membrane-bound isoform (Homo sapiens) (UniProt Q02297); assay: small molecules binding neuregulin-1 protein – biochemical, small-molecule microarray, fluorescence 635/667, psychiatric disease protein project, primary screen (AID 1075); conditions: NRG1 binding, 635 nm fluorescence, higher = more signal;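 also: score combines 667 nm spot fluorescence with signal to noise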
# [7] = system: Neuregulin-1 EGF-like domain; assay: small molecules binding NRG1 EGF domain – biochemical, small-molecule microarray, 635 nm fluorescence, primary screen (AID 1081); conditions: higher = more signal;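 also: binding of the protein to compounds printed on small-molecule microarray slides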
# [8] = FRG1 expression reporter modulators in myotubes – cell-based, C2C12 myotubes, firefly/Renilla luciferase, luminescence, FRG1 inhibition for FSHD, primary screen (AID 1084); conditions: FRG1 promoter luciferase, higher = more signal, called active from +8 up or from −8 down
# [9] = small molecules captured by biotinylated probe aFST – biochemical, small-molecule microarray, fluorescence 635/667, stem cell growth factor project, primary screen (AID 1086); conditions: higher = more signal;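 also: score merges 667 nm fluorescence with signal-to-noise of each printed compound spot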
# [10] = binders of probe aHhip on microarray, primary screen, stem cell growth factor project, biochemical, small-molecule microarray, fluorescence 635/667 (AID 1087); conditions: higher = more signal;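 also: score merges spot fluorescence at 667nm with spot signal to noise ratio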
# [11] = system: PRMT1 (protein arginine N-methyltransferase 1); assay: small molecules binding arginine methyltransferase PRMT1 – biochemical, small-molecule microarray, 635 nm fluorescence, primary screen (AID 1088); conditions: higher = more signal;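 also: binding of Prmt1 protein to compounds spotted on small-molecule microarray slides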
# [12] = growth effects on S. cerevisiae YJM789 – YJM789 clinical isolate, OD600, 24 h, basal, primary screen (AID 1089); conditions: higher = more signal, called active from +8 up or from −8 down;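 also: growth of clinical yeast isolate S. cerevisiae YJM 789 seeded 1000 cells per well; test concentration not given here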
# [13] = S. pombe growth modifiers, basal conditions – strain 972, OD600, 24 h, no modulator, primary screen (AID 1090);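 also: basal condition with compound alone and no growth modifier present; test concentration not given here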; conditions: S. pombe 972 growth, higher = more signal, called active from +8 up or from −8 down
# [14] = budding yeast growth modifiers under rapamycin – strain BY4716, OD600, 96 h, primary screen (AID 1091); also: test concentration not given here; conditions: S. cerevisiae BY4716 + rapamycin, higher = more signal, called active from +8 up or from −8 down
# [15] = target: Torsin-1A-interacting protein 2 (Homo sapiens) (UniProt Q8NFQ8); assay: small molecules binding lysate-expressed LULL1 – cell lysate, human LULL1 lysate, 635/667 nm fluorescence, primary screen (AID 1092); conditions: small-molecule microarray, hLULL1 lysate binding, 635 nm fluorescence; higher = more signal;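 also: probe is lysate of COS7 cells overexpressing human LULL1; score merges per-feature 667 nm fluorescence with signal-to-noise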
# [16] = optical density change of DRC41 E. coli – strain DRC41, OD650, 24 h, E. coli filamentation project, primary screen (AID 1093);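 also: MC1000 strain lacking acrAB efflux and sulA so SOS filamentation is blocked; test concentration not given here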; conditions: E. coli DRC41 growth, higher = more signal, called active from +8 up or from −8 down
# [17] = probe aLefty2 binding to arrayed compounds – biochemical, biotinylated probe, 635/667 nm fluorescence, primary screen (AID 1094); conditions: small-molecule microarray, higher = more signal;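 also: score merges spot fluorescence near 667 nm with spot signal-to-noise ratio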
# [18] = system: Noggin (protein binding on small-molecule microarray); assay: small molecules binding Noggin protein – biochemical, 635/667 nm fluorescence, primary screen (AID 1095); conditions: 635 nm fluorescence, higher = more signal;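 also: score merges 667 nm feature fluorescence with signal to noise over triplicate slides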
# [19] = target: Neurogenic locus notch homolog protein 3 (Homo sapiens) (UniProt Q9UM47); assay: small molecules binding NOTCH3 protein – biochemical, 635/667 nm fluorescence, primary screen (AID 1096); conditions: small-molecule microarray, 635 nm fluorescence, higher = more signal
# [20] = probe aEGFR binding to arrayed compounds – biochemical, biotinylated probe, 635/667 nm fluorescence, primary screen (AID 1097); conditions: small-molecule microarray, higher = more signal;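 also: probe is a biotinylated anti-EGFR antibody binding compounds printed on slides; score combines fluorescence near 667 nm and signal to noise of each spot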
# Sequence of Torsin-1A-interacting protein 2 (Homo sapiens) (Q8NFQ8 whole entry, looked up): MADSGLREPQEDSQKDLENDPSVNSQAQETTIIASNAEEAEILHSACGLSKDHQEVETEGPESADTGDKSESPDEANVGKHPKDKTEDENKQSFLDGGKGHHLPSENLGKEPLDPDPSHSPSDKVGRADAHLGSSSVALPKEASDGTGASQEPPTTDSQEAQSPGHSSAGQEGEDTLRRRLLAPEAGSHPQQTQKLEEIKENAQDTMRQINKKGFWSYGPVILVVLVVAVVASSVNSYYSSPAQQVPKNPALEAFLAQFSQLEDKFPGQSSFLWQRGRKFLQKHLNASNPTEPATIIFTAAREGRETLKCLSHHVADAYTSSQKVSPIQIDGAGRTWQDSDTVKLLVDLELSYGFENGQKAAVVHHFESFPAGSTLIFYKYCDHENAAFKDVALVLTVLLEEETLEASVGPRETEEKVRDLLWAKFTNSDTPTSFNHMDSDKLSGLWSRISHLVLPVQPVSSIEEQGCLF
# Sequence of Neurogenic locus notch homolog protein 2 (Homo sapiens) (Q04721 whole entry, looked up, canonical isoform): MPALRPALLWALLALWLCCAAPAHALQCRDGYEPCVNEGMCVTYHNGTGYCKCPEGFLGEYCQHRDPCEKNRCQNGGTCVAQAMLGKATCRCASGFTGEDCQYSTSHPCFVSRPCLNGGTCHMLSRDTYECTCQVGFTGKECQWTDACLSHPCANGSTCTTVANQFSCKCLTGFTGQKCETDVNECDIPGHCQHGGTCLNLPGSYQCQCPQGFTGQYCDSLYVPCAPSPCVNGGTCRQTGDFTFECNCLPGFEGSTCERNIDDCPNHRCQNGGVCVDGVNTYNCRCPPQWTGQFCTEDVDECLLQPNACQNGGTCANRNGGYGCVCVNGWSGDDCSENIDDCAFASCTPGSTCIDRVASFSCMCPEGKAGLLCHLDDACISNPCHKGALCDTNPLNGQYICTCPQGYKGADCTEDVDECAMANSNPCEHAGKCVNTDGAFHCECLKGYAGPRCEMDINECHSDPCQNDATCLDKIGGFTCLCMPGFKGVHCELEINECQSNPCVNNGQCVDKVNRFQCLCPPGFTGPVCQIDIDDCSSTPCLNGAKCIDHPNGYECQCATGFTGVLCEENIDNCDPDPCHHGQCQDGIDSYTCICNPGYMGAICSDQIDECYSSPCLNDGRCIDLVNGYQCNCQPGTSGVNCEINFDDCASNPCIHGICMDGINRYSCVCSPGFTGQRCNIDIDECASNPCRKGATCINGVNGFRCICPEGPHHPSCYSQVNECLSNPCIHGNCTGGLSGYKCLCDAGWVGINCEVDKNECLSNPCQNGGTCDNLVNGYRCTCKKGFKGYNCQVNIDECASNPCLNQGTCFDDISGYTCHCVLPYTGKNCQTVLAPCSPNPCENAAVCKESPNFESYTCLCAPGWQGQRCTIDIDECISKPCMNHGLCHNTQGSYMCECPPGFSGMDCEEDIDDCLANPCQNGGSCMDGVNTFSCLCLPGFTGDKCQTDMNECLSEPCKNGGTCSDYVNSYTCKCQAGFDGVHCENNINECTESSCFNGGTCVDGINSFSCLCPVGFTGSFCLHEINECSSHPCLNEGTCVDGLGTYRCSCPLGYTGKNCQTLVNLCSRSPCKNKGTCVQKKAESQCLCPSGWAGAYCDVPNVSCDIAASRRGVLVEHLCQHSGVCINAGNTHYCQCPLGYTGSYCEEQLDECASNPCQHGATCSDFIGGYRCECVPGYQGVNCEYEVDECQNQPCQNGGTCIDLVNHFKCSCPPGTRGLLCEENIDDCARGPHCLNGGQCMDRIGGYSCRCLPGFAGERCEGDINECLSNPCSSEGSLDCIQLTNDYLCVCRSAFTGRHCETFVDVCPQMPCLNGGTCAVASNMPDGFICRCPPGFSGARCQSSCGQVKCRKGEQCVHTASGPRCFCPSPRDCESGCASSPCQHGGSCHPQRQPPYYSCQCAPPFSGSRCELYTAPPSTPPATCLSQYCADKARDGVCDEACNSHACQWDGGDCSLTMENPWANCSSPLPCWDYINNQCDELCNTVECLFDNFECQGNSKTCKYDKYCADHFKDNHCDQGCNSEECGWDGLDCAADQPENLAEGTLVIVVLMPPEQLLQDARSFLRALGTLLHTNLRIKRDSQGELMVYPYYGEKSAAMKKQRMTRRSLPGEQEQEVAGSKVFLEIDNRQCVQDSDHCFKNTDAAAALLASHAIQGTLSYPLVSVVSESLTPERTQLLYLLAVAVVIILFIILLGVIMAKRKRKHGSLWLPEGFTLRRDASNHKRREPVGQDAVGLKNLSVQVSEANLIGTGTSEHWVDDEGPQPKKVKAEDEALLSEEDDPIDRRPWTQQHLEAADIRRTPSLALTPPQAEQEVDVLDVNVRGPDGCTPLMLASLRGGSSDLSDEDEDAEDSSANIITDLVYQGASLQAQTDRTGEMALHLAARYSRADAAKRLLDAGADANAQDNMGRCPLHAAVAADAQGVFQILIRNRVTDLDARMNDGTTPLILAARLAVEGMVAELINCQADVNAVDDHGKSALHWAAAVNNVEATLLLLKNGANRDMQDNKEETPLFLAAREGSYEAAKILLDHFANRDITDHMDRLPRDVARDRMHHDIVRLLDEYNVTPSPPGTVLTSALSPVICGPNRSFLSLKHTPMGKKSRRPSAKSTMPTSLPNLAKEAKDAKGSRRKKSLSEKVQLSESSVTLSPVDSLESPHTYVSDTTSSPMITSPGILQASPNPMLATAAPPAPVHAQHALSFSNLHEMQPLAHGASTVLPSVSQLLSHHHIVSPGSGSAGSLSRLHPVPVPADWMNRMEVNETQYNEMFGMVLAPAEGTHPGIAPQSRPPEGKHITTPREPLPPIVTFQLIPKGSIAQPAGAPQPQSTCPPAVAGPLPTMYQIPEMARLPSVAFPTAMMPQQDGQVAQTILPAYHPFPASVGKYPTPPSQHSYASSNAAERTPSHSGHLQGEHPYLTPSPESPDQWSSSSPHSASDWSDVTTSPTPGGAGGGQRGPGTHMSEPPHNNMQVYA
# Sequence of Pro-neuregulin-1, membrane-bound isoform (Homo sapiens) (Q02297 whole entry, looked up, the tested form may be a part, canonical isoform): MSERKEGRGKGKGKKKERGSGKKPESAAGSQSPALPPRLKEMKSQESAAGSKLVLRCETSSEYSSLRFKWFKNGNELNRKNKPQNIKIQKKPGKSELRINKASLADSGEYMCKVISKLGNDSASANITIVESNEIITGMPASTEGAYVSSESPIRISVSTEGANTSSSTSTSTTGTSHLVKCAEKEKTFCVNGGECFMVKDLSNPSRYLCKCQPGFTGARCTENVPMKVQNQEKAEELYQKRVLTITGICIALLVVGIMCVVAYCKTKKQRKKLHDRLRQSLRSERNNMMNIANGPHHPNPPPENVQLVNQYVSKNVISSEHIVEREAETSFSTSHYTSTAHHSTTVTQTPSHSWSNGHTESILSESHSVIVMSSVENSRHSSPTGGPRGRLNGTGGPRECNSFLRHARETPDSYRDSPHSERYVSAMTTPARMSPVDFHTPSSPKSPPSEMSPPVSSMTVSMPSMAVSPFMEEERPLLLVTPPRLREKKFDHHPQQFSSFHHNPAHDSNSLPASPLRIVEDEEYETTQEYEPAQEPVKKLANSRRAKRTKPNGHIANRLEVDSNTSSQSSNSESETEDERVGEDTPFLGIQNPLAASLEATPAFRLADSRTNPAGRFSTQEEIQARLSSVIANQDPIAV
compound,measurement,setting,value
CCCC=C(CCC)[C@@H](NS(=O)(=O)c1cccs1)c1ccc(C(=O)OC)cc1,composite z-score,[1],0.002
same,composite z-score,[2],-0.0193
same,composite z-score,[3],0.0969
same,composite z-score,[4],0.646
same,composite z-score,[5],1.53
same,composite z-score,[6],1.94
same,composite z-score,[7],1.18
same,z-score,[8],-3.86 (inactive)
same,composite z-score,[9],0.969
same,composite z-score,[10],0.398
same,composite z-score,[11],0.946
same,z-score,[12],0.212 (inactive)
same,z-score,[13],-1.19 (inactive)
same,z-score,[14],0.602 (inactive)
same,composite z-score,[15],3.43
same,z-score,[16],-0.0839 (inactive)
same,composite z-score,[17],-0.0375
same,composite z-score,[18],-0.213
same,composite z-score,[19],0.882
same,composite z-score,[20],-0.11
COCCOC(=O)N1C(=O)[C@@]2(c3cc(C#CCCO)ccc31)[C@H](C(=O)N1CCc3cc(OC)c(OC)cc3C1)[C@H]1C(=O)O[C@H](c3ccccc3)[C@H](c3ccccc3)N1[C@@H]2c1ccc(O)cc1,composite z-score,[1],-0.239
same,composite z-score,[2],0.761
same,composite z-score,[3],0.0106
same,composite z-score,[4],0.393
same,composite z-score,[5],1.15
same,composite z-score,[6],1.46
same,composite z-score,[7],1.32
same,z-score,[8],0.897 (inactive)
same,composite z-score,[9],0.239
same,composite z-score,[10],-0.0645
same,composite z-score,[11],1.54
same,z-score,[12],1.42 (inactive)
same,z-score,[13],0.0725 (inactive)
same,z-score,[14],1.8 (inactive)
same,composite z-score,[15],2.55
same,z-score,[16],0.199 (inactive)
same,composite z-score,[17],0.0262
same,composite z-score,[18],1.07
same,composite z-score,[19],1.08
same,composite z-score,[20],-0.0191
O=C(NCc1ccc(F)cc1)[C@H]1C[C@H]2C(=O)N[C@@H](Cc3ccccc3)C(=O)N2[C@H]1c1ccc(O)cc1,composite z-score,[1],1.12
same,composite z-score,[2],0.949
same,composite z-score,[3],-0.185
same,composite z-score,[4],-0.685
same,composite z-score,[5],-0.878
same,composite z-score,[6],-0.242
same,composite z-score,[7],1.2
same,z-score,[8],1.1 (inactive)
same,composite z-score,[9],-0.823
same,composite z-score,[10],-0.0645
same,composite z-score,[11],0.53
same,z-score,[12],0.839 (inactive)
same,z-score,[13],0.247 (inactive)
same,z-score,[14],2.14 (inactive)
same,composite z-score,[15],2.34
same,z-score,[16],0.675 (inactive)
same,composite z-score,[17],-0.118
same,composite z-score,[18],0.223
same,composite z-score,[19],-0.75
same,composite z-score,[20],-0.268
C#CCNC(=O)[C@H](Cc1ccccc1)NC(=O)CCC(=O)O,composite z-score,[1],-0.0733
same,composite z-score,[2],-0.267
same,composite z-score,[3],-0.158
same,composite z-score,[4],-0.704
same,composite z-score,[5],-1.46
same,composite z-score,[6],-0.592
same,composite z-score,[7],-0.33
same,z-score,[8],0.338 (inactive)
same,composite z-score,[9],1.03
same,composite z-score,[10],-0.0994
same,composite z-score,[11],-1.17
same,z-score,[12],-0.136 (inactive)
same,z-score,[13],0.396 (inactive)
same,z-score,[14],0.0017 (inactive)
same,composite z-score,[15],-0.906
same,z-score,[16],-0.361 (inactive)
same,composite z-score,[17],-0.198
same,composite z-score,[18],-0.88
same,composite z-score,[19],-0.502
same,composite z-score,[20],-0.238
COC(=O)C(CC#Cc1ccc2c(c1)[C@]1(C(=O)N2)[C@H](C(=O)O)[C@H]2C(=O)O[C@H](c3ccccc3)[C@H](c3ccccc3)N2[C@@H]1c1ccc(O)cc1)C(=O)OC,composite z-score,[1],0.43
same,composite z-score,[2],0.108
same,composite z-score,[3],-0.0973
same,composite z-score,[4],0.528
same,composite z-score,[5],-0.806
same,composite z-score,[6],1.42
same,composite z-score,[7],1.23
same,z-score,[8],1.34 (inactive)
same,composite z-score,[9],-0.384
same,composite z-score,[10],-0.236
same,composite z-score,[11],0.615
same,z-score,[12],1.06 (inactive)
same,z-score,[13],0.819 (inactive)
same,z-score,[14],-0.567 (inactive)
same,composite z-score,[15],2.12
same,z-score,[16],-0.913 (inactive)
same,composite z-score,[17],-0.188
same,composite z-score,[18],-0.868
same,composite z-score,[19],-0.608
same,composite z-score,[20],-0.0514
COc1ccc([Si](C)(C)[C@@H]2[C@@H](CC(=O)N3Cc4ccccc4C[C@H]3CO)O[C@]3(C(=O)N(C)c4c(Br)cc(C)cc43)[C@H]2C)cc1,composite z-score,[1],-0.184
same,composite z-score,[2],1.03
same,composite z-score,[3],-0.083
same,composite z-score,[4],0.441
same,composite z-score,[5],0.557
same,composite z-score,[6],0.815
same,composite z-score,[7],1.12
same,z-score,[8],-3.35 (inactive)
same,composite z-score,[9],0.16
same,composite z-score,[10],-0.0672
same,composite z-score,[11],1.54
same,z-score,[12],-0.069 (inactive)
same,z-score,[13],1.2 (inactive)
same,z-score,[14],2.03 (inactive)
same,composite z-score,[15],1.84
same,z-score,[16],0.064 (inactive)
same,composite z-score,[17],-0.174
same,composite z-score,[18],1.55
same,composite z-score,[19],1.12
same,composite z-score,[20],-0.0409
COCCOC(=O)N1C(=O)[C@@]2(c3cc(C#Cc4ccc(OC)cc4)ccc31)[C@H](C(N)=O)[C@H]1C(=O)O[C@H](c3ccccc3)[C@H](c3ccccc3)N1[C@@H]2c1ccccc1OCCO,composite z-score,[1],0.214
same,composite z-score,[2],2.16
same,composite z-score,[3],0.0918
same,composite z-score,[4],1.11
same,composite z-score,[5],1.53
same,composite z-score,[6],1.64
same,composite z-score,[7],1.27
same,z-score,[8],-1.26 (inactive)
same,composite z-score,[9],0.433
same,composite z-score,[10],0.0431
same,composite z-score,[11],1.54
same,z-score,[12],1.05 (inactive)
same,z-score,[13],0.649 (inactive)
same,z-score,[14],3.72 (inactive)
same,composite z-score,[15],2.33
same,z-score,[16],0.071 (inactive)
same,composite z-score,[17],0.306
same,composite z-score,[18],1.55
same,composite z-score,[19],1.08
same,composite z-score,[20],0.245
COc1ccc([C@H]2OC[C@@H]3CC4(CC=CC4)C(=O)N32)cc1,composite z-score,[1],0.0596
same,composite z-score,[2],-0.407
same,composite z-score,[3],-0.129
same,composite z-score,[4],0.479
same,composite z-score,[5],-0.321
same,composite z-score,[6],-0.105
same,composite z-score,[7],1
same,z-score,[8],1.43 (inactive)
same,composite z-score,[9],-0.0135
same,composite z-score,[10],-0.236
same,composite z-score,[11],1.08
same,z-score,[12],-0.205 (inactive)
same,z-score,[13],0.0197 (inactive)
same,z-score,[14],-0.451 (inactive)
same,composite z-score,[15],1.24
same,z-score,[16],-0.472 (inactive)
same,composite z-score,[17],-0.0171
same,composite z-score,[18],1.08
same,composite z-score,[19],0.527
same,composite z-score,[20],0.0376
COCCOC(=O)N1C(=O)[C@@]2(c3ccccc31)[C@H](c1ccccc1OCCO)N1[C@H](c3ccccc3)[C@H](c3ccccc3)OC(=O)[C@H]1[C@@H]2C(=O)Nc1nc2ccccc2s1,composite z-score,[1],-0.223
same,composite z-score,[2],1.03
same,composite z-score,[3],0.0186
same,composite z-score,[4],1.11
same,composite z-score,[5],1.02
same,composite z-score,[6],0.961
same,composite z-score,[7],1.21
same,z-score,[8],-1.02 (inactive)
same,composite z-score,[9],0.215
same,composite z-score,[10],0.0274
same,composite z-score,[11],1.56
same,z-score,[12],1.68 (inactive)
same,z-score,[13],0.981 (inactive)
same,z-score,[14],4.61 (inactive)
same,composite z-score,[15],2.25
same,z-score,[16],2.25 (inactive)
same,composite z-score,[17],-0.0285
same,composite z-score,[18],1.47
same,composite z-score,[19],1.09
same,composite z-score,[20],-0.0244
C=CCOC(=O)[C@H]1[C@@H]2C(=O)O[C@@H](c3ccccc3)[C@@H](c3ccccc3)N2[C@@H](c2ccc(OCCOC(=O)[C@H]3C[C@H]4C(=O)N5CCC[C@H]5C(=O)N4[C@H]3c3ccc(O)cc3)cc2)[C@]12C(=O)Nc1ccc(I)cc12,composite z-score,[1],2.15
same,composite z-score,[2],2.13
same,composite z-score,[3],0.555
same,composite z-score,[4],0.791
same,composite z-score,[5],1.71
same,composite z-score,[6],2.72
same,composite z-score,[7],1.44
same,z-score,[8],-0.269 (inactive)
same,composite z-score,[9],2.72
same,composite z-score,[10],2.39
same,composite z-score,[11],1.53
same,z-score,[12],-0.324 (inactive)
same,z-score,[13],-1.65 (inactive)
same,z-score,[14],0.0891 (inactive)
same,composite z-score,[15],3.64
same,z-score,[16],1.07 (inactive)
same,composite z-score,[17],1.46
same,composite z-score,[18],2
same,composite z-score,[19],1.05
same,composite z-score,[20],0.993

# — PubChem BioAssay
